Source: PubChem BioAssay (NCI)
The panel holds about 83,000 compounds, 20% with a hit somewhere; the sample as a whole holds those more often.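 Assay: single dose, 48 h. Readout: percent growth (0 = no net growth; negative = cell death). Active: <10.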 A number with no mark means an inactive call. Activity calls are given as the source filed them.

The compounds below were run on HCT-15 colon (assay: NCI-60 one-dose screen, 48 h (100 = growth as untreated, 0 = no growth, -100 = all killed)). Conditions: 10 µM unless noted.
Compound `CCCNC(=O)Oc1ccc(/C(=C(/C)Cc2ccc(OC)cc2)c2ccc(OCCCN(C)C)cc2)cc1` has a growth of 70.3%. Work on `C/C(=N\NC(=O)c1ccccc1O)c1cccc(/C(C)=N/NC(=O)c2ccccc2O)n1` yielded a growth of 42.4%. In the case of `COCCn1c(-c2csc(-c3cn(C)c4ccc(OC)cc34)n2)cc2cccnc21`, the growth was 7.45% (active). Compound `Cn1c(=O)c2[nH]c(N/N=C/c3ccccc3Br)nc2n(C)c1=O` has a growth of 100%. With `O=C(Nc1nn(-c2ccc(Cl)cc2Cl)nc1-c1ccccc1)c1ccccc1` the growth was 97.1%. `C=C1C(=O)O[C@H]2[C@H]1CC/C(COC(=O)NCc1ccc(Cn3c(=O)sn(CCI)c3=O)cc1)=C\CC[C@@]1(C)O[C@@H]21` gave a growth of 41.1%. `Brc1c2c(c(Br)c3ccccc13)CCCC2` gave a growth of 112%. `CS(=O)(=O)c1cccc(-c2c(-c3cccc(OS(N)(=O)=O)c3)nc3sccn23)c1` gave a growth of 104%. Compound `Oc1ccc(CCn2c(O)c(/C=C3\CN=c4ccccc4=N3)sc2=S)cc1` has a growth of 35.2%. In the case of `O=C(O)[C@@H]1c2ccccc2-c2ccccc2[C@H]1C(=O)O`, the growth was 101%. In the case of `Cn1cc(-c2csc(-c3ccc(Cl)cc3)n2)c2cccnc21`, the growth was -31.9% [100 µM] (active). With `NC(=O)c1c(NC(=O)c2ccccc2)sc2c1CCC(=O)C2` the growth was 12.4%. With `Cc1cc(Cl)ccc1Nc1nc(C(F)(F)F)ccc1C(=O)N/N=C/c1ccc([N+](=O)[O-])cc1` the growth was -1.51% (active). `N#Cc1c(NC(=O)c2ccccc2)sc2c1CCC(=O)C2` was tested, and the growth was -3.43% (active). With `Cc1ccc(-c2nn(-c3ccccc3)cc2C=C2C(=O)ON=C2C(C)C)cc1` the growth was 63%. `CC(C)n1cnc2c(=S)nc[nH]c21` showed a growth of 102%. Compound `CN1C(=O)/C(=C/c2ccc(C(=O)Nc3ncc(Cc4ccc(Cl)cc4)s3)cc2)SC1=S` has a growth of 21.7%. In the case of `O=C(Nc1ccc(NC(=O)c2cc(=O)[nH]c3ccccc23)cc1)Nc1cccc(C(F)(F)F)c1`, the growth was 95.3%. `O=C(NCCCCNC(=O)OCc1ccc2c(Cl)cc(Cl)c(O)c2n1)OCc1ccc2c(Cl)cc(Cl)c(O)c2n1` gave a growth of 13%. In the case of `CCC(C)N(c1ccc(Cl)cc1)c1nc(-c2ccc(Br)cc2)cs1` (stereo not given), the growth was 97.7%. With `COc1cc(-n2cc(-c3cc(O)c(C/C=C(\C)CCC=C(C)C)c(O)c3)nn2)cc2c1O[C@]1(C)CC[C@@H](O)C(C)(C)[C@H]1C2` the growth was -12.2% (active). Compound `C=CCn1c(SCC(=O)Nc2ccc(C(=O)/C=C/c3ccc(Cl)cc3)cc2)nnc1-c1cc(-c2ccc(S(N)(=O)=O)cc2)nc2ccccc12` has a growth of 96.5%. For `Clc1ccc2c(c1)N(c1ncnc3ccc(-c4cnc5[nH]ncc5c4)cc13)CC2`, the growth was 25%. With `O=C(Nc1ccc(-c2nc(N3CCOCC3)c3cccn3n2)cc1)Nc1cccnc1` the growth was 6.69% (active). `CCc1ccc(Oc2cn[nH]c2-c2ccc(OCCc3ccc(F)cc3)cc2O)cc1` showed a growth of 74.3%. `C#Cc1cccc(Nc2ncnc3ccc(-c4cnc(N)nc4)cc23)c1` was tested, and the growth was 23.1%. In the case of `Oc1c(Cl)cc(Cl)c2ccc(Cn3cc(-c4cc(C(F)(F)F)cc(C(F)(F)F)c4)nn3)nc12`, the growth was 12.5%. With `COc1cc(N2C(=O)[C@H](O)C2c2ccc(SC)cc2)cc(OC)c1OC` (stereo not given in full) the growth was 12.8%. Work on `OCCCC1CCN(C(Cc2ccccc2)c2ccccc2)CC1` (stereo not given) yielded a growth of 100%. For `CNC(=O)c1c(NC(=O)c2ccc(C(F)(F)F)cc2)sc2c1CCC(=O)C2`, the growth was -54.1% (active). In the case of `CC/C(=C(/c1ccc(Cl)cc1)c1ccc(OCCN2CCCC2)cc1)c1ccc(OC)cc1`, the growth was 28.1%. Compound `O=C1Nc2ccccc2/C1=C\c1nc(-c2ccccc2F)n2ccccc12` has a growth of 42.3%. In the case of `Cc1cc(=O)[nH]c2c(C#N)cnn12`, the growth was 107%. With `COc1ccc(C/C(C)=C(/c2ccc(OCCN3CCCCC3)cc2)c2ccc(OC(=O)NCc3ccccc3)cc2)cc1` the growth was -85.4% (active). `COc1ccc(CC(C#N)c2cc3ccccc3[nH]2)cc1` (stereo not given) showed a growth of 91.5%. With `N#CC1CCc2c(c(-c3cn[nH]c3C(F)(F)F)nc3c(F)cc4[nH]ncc4c23)C1` (stereo not given) the growth was 86.1%. `Cn1ccnc1C(=O)C(=O)Nc1ccc(CC(=O)Nc2ccccc2)cc1` was tested, and the growth was 96.9%. In the case of `Cc1ccc(/C=N/Nc2nc(Nc3ccccc3)nc(-n3nc(C)cc3C)n2)cc1`, the growth was 25.2%. `Cc1nc2ncnc(Cl)c2[nH]1` was tested, and the growth was 100%. For `COc1ccc2[nH]cc(-c3nc(-c4c[nH]c5ccncc45)cs3)c2c1`, the growth was -10.2% (active).

These compounds were tested on HT29 colon in the same assay as above. Conditions: 10 µM unless noted.
Work on `CCCNC(=O)Oc1ccc(/C(=C(/C)Cc2ccc(OC)cc2)c2ccc(OCCCN(C)C)cc2)cc1` yielded a growth of 25.7%. Compound `C/C(=N\NC(=O)c1ccccc1O)c1cccc(/C(C)=N/NC(=O)c2ccccc2O)n1` has a growth of 41.2%. `COCCn1c(-c2csc(-c3cn(C)c4ccc(OC)cc34)n2)cc2cccnc21` was tested, and the growth was 5% (active). In the case of `Cn1c(=O)c2[nH]c(N/N=C/c3ccccc3Br)nc2n(C)c1=O`, the growth was 106%. With `O=C(Nc1nn(-c2ccc(Cl)cc2Cl)nc1-c1ccccc1)c1ccccc1` the growth was 94.1%. `C=C1C(=O)O[C@H]2[C@H]1CC/C(COC(=O)NCc1ccc(Cn3c(=O)sn(CCI)c3=O)cc1)=C\CC[C@@]1(C)O[C@@H]21` showed a growth of 39.8%. In the case of `Brc1c2c(c(Br)c3ccccc13)CCCC2`, the growth was 85.2%. `CS(=O)(=O)c1cccc(-c2c(-c3cccc(OS(N)(=O)=O)c3)nc3sccn23)c1` gave a growth of 107%. With `Oc1ccc(CCn2c(O)c(/C=C3\CN=c4ccccc4=N3)sc2=S)cc1` the growth was 62%. For `O=C(O)[C@@H]1c2ccccc2-c2ccccc2[C@H]1C(=O)O`, the growth was 102%. `Cn1cc(-c2csc(-c3ccc(Cl)cc3)n2)c2cccnc21` was tested, and the growth was -70.3% [100 µM] (active). In the case of `NC(=O)c1c(NC(=O)c2ccccc2)sc2c1CCC(=O)C2`, the growth was 9.53% (active). `Cc1cc(Cl)ccc1Nc1nc(C(F)(F)F)ccc1C(=O)N/N=C/c1ccc([N+](=O)[O-])cc1` was tested, and the growth was -26.6% (active). Compound `N#Cc1c(NC(=O)c2ccccc2)sc2c1CCC(=O)C2` has a growth of 14.1%. With `Cc1ccc(-c2nn(-c3ccccc3)cc2C=C2C(=O)ON=C2C(C)C)cc1` the growth was 44.5%. For `CC(C)n1cnc2c(=S)nc[nH]c21`, the growth was 118%. `CN1C(=O)/C(=C/c2ccc(C(=O)Nc3ncc(Cc4ccc(Cl)cc4)s3)cc2)SC1=S` was tested, and the growth was 20.2%. `O=C(Nc1ccc(NC(=O)c2cc(=O)[nH]c3ccccc23)cc1)Nc1cccc(C(F)(F)F)c1` was tested, and the growth was 67.8%. Compound `O=C(NCCCCNC(=O)OCc1ccc2c(Cl)cc(Cl)c(O)c2n1)OCc1ccc2c(Cl)cc(Cl)c(O)c2n1` has a growth of 103%. Compound `CCC(C)N(c1ccc(Cl)cc1)c1nc(-c2ccc(Br)cc2)cs1` (stereo not given) has a growth of 106%. In the case of `COc1cc(-n2cc(-c3cc(O)c(C/C=C(\C)CCC=C(C)C)c(O)c3)nn2)cc2c1O[C@]1(C)CC[C@@H](O)C(C)(C)[C@H]1C2`, the growth was -34.6% (active). Compound `C=CCn1c(SCC(=O)Nc2ccc(C(=O)/C=C/c3ccc(Cl)cc3)cc2)nnc1-c1cc(-c2ccc(S(N)(=O)=O)cc2)nc2ccccc12` has a growth of 97.4%. `Clc1ccc2c(c1)N(c1ncnc3ccc(-c4cnc5[nH]ncc5c4)cc13)CC2` was tested, and the growth was 19.3%. With `O=C(Nc1ccc(-c2nc(N3CCOCC3)c3cccn3n2)cc1)Nc1cccnc1` the growth was 7.6% (active). In the case of `CCc1ccc(Oc2cn[nH]c2-c2ccc(OCCc3ccc(F)cc3)cc2O)cc1`, the growth was 42.4%. For `C#Cc1cccc(Nc2ncnc3ccc(-c4cnc(N)nc4)cc23)c1`, the growth was 48%. `Oc1c(Cl)cc(Cl)c2ccc(Cn3cc(-c4cc(C(F)(F)F)cc(C(F)(F)F)c4)nn3)nc12` gave a growth of 53.4%. In the case of `COc1cc(N2C(=O)[C@H](O)C2c2ccc(SC)cc2)cc(OC)c1OC` (stereo not given in full), the growth was -14.5% (active). Work on `OCCCC1CCN(C(Cc2ccccc2)c2ccccc2)CC1` (stereo not given) yielded a growth of 76.5%. `CNC(=O)c1c(NC(=O)c2ccc(C(F)(F)F)cc2)sc2c1CCC(=O)C2` was tested, and the growth was 5.12% (active). Work on `CC/C(=C(/c1ccc(Cl)cc1)c1ccc(OCCN2CCCC2)cc1)c1ccc(OC)cc1` yielded a growth of 13.7%. Work on `O=C1Nc2ccccc2/C1=C\c1nc(-c2ccccc2F)n2ccccc12` yielded a growth of 11.6%. With `Cc1cc(=O)[nH]c2c(C#N)cnn12` the growth was 104%. For `COc1ccc(C/C(C)=C(/c2ccc(OCCN3CCCCC3)cc2)c2ccc(OC(=O)NCc3ccccc3)cc2)cc1`, the growth was -87.8% (active). Work on `COc1ccc(CC(C#N)c2cc3ccccc3[nH]2)cc1` (stereo not given) yielded a growth of 96.5%. `N#CC1CCc2c(c(-c3cn[nH]c3C(F)(F)F)nc3c(F)cc4[nH]ncc4c23)C1` (stereo not given) gave a growth of 42.1%. Work on `Cn1ccnc1C(=O)C(=O)Nc1ccc(CC(=O)Nc2ccccc2)cc1` yielded a growth of 107%. `Cc1ccc(/C=N/Nc2nc(Nc3ccccc3)nc(-n3nc(C)cc3C)n2)cc1` was tested, and the growth was 32.7%. Compound `Cc1nc2ncnc(Cl)c2[nH]1` has a growth of 80.9%. In the case of `COc1ccc2[nH]cc(-c3nc(-c4c[nH]c5ccncc45)cs3)c2c1`, the growth was -15.7% (active).
